Several values for one entry are separate records, joined by “and”; a condition that tells them apart may be missing. Equal values may be shown once. Results filed as inconclusive are left out. Some structures have more than one record in an assay (separate samples or runs), and their calls can disagree. Activity calls are given as the source filed them. Unless noted, calls follow the shape of the dose curve; as a rule, active = well fitted curve in the direction sought with a large enough effect; inconclusive = small, poorly fitted or top-dose-only effect, or another doubt; inactive = no such curve, though single readings can be large; an effect the other way counts as inactive or inconclusive.
Assays:
Es-2 = assay: Primary qHTS to identify gynecologic anti-cancer compounds using libraries of approved drugs and bioactive compounds (AID 1345084); conditions: Gynecologic cancer cell panel viability, ATPlite luminescence, 48 h; series mostly up to 57.5 µM; also: nearly all actives have a fitted effect of over 55% in size; also: potency is read from the fitted curve at half-maximal effect
Procedure, shortened: (§1)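 In this quantitative HTS, cell killing is estimated from loss of ATP-dependent luciferase light. Cells see five compound concentrations over a 48 h exposure.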

HeLa = assay: as above; conditions: Gynecologic cancer cell panel viability, ATPlite luminescence, 48 h; series mostly up to 57.5 µM
Procedure, shortened: as §1

Hek293T = assay: as above; conditions: Gynecologic cancer cell panel viability, ATPlite luminescence, 48 h, control line for the selectivity index; series mostly up to 57.5 µM
Procedure, shortened: as §1

JEG-3 = assay: as above; conditions: Gynecologic cancer cell panel viability, ATPlite luminescence, 48 h; series mostly up to 57.5 µM
Procedure, shortened: as §1

PA-1 = assay: as above; conditions: Gynecologic cancer cell panel viability, ATPlite luminescence, 48 h; series mostly up to 57.5 µM
Procedure, shortened: as §1

Tov-21-G = assay: as above; conditions: Gynecologic cancer cell panel viability, ATPlite luminescence, 48 h; series mostly up to 57.5 µM
Procedure, shortened: as §1

[1] = Drug repurposing screens with cells derived from glioblastoma tumor samples (AID 1345199); conditions: GBM patient neurospheres viability, ATP luminescence, 48 h; also: nearly all actives have a fitted effect of over 40% in size; also: potency is read from the fitted curve at half-maximal effect; as to activity, negative = cell killing: % is scaled to controls: 0 for no effect and ±100 for the full control effect
Procedure, shortened: (§2)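 Primary testing used CD133+ neurospheres from four GBM patients, seven concentrations, 48 h exposure and ATP-based viability; confirmation added three slower-growing patient lines.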

SKOV3 = assay: Primary qHTS to identify gynecologic anti-cancer compounds using libraries of approved drugs and bioactive compounds (AID 1345084); conditions: Gynecologic cancer cell panel viability, ATPlite luminescence, 48 h; series mostly up to 57.5 µM; also: nearly all actives have a fitted effect of over 55% in size; also: potency is read from the fitted curve at half-maximal effect
Procedure, shortened: as §1

Tov112D = assay: as above; conditions: Gynecologic cancer cell panel viability, ATPlite luminescence, 48 h; series mostly up to 57.5 µM
Procedure, shortened: as §1

astro = assay: Drug repurposing screens with cells derived from glioblastoma tumor samples (AID 1345199); conditions: viability, ATP luminescence, 48 h; series mostly up to 45.9 µM; also: nearly all actives have a fitted effect of over 40% in size; also: potency is read from the fitted curve at half-maximal effect; as to activity, negative = cell killing: % is scaled to controls: 0 for no effect and ±100 for the full control effect
Procedure, shortened: as §2

OV90 = assay: Primary qHTS to identify gynecologic anti-cancer compounds using libraries of approved drugs and bioactive compounds (AID 1345084); conditions: Gynecologic cancer cell panel viability, ATPlite luminescence, 48 h; series mostly up to 57.5 µM; also: nearly all actives have a fitted effect of over 55% in size; also: potency is read from the fitted curve at half-maximal effect
Procedure, shortened: as §1

[2] = biological target: Nuclear receptor subfamily 1 group I member 2 (Rattus norvegicus) (UniProt Q9R1A7); assay: qHTS assay for small molecule activators of the rat pregnane X receptor (rPXR) signaling pathway (AID 651751; call rule not given here; also: 0% is about no effect); conditions: rPXR reporter cells, luciferase (One-Glo), 24 h
Chain of Nuclear receptor subfamily 1 group I member 2 (Rattus norvegicus) (Q9R1A7 whole entry, looked up): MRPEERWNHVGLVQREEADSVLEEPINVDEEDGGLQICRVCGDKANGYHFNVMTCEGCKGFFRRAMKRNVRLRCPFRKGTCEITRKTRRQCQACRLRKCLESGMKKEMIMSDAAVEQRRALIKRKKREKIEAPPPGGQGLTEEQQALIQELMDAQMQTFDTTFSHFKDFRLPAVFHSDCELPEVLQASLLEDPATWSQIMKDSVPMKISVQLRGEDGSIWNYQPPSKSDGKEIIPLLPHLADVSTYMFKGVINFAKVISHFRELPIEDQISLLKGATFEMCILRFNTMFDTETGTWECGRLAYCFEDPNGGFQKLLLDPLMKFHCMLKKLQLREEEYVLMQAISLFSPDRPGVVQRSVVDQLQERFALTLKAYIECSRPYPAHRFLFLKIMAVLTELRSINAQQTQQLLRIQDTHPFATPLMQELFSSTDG

[3] = at 45.9 µM (top of the series), tumour line B
[4] = at 45.9 µM (top of the series), tumour line D
[5] = at 46 µM (top of the series), tumour line A

COc1cc(CC(C)N)cc(OC)c1OC (stereo not given)
active: Potency (Es-2) 15.8 µM | Potency (HeLa) 1.58 µM | Potency (PA-1) 2.51 µM | Potency (Tov-21-G) 0.708 µM
inactive: outcome (Hek293T) | outcome (JEG-3) | activity, negative = cell killing ([1]; at 108 µM (top of the series), tumour line B) -12% | activity, negative = cell killing ([1]; at 108 µM (top of the series), tumour line D) -16.2%

O=c1c(C2CC(c3ccc(-c4ccc(Br)cc4)cc3)Cc3ccccc32)c(O)sc2ccccc12 (stereo not given)
inactive: Potency (Es-2) | outcome (Hek293T) | Potency (PA-1) | outcome (SKOV3) | Potency (Tov112D)

CN1C(=O)C(O)N=C(c2ccccc2)c2cc(Cl)ccc21 (stereo not given)
inactive: activity, negative = cell killing [1, 3] 2.89% | activity, negative = cell killing [1, 4] -6.26% | activity, negative = cell killing [1, 5] -24.3%

C[C@](O)(CS(=O)(=O)c1ccc(F)cc1)C(=O)Nc1ccc(C#N)c(C(F)(F)F)c1
active: Potency ([1]; tumour line A) 12.6 µM
inactive: activity, negative = cell killing [1, 3] -21.4%

CCCCCN(C)CCC(O)(P(=O)(O)O)P(=O)(O)O
inactive: activity, negative = cell killing [1, 3] -6.41% | activity, negative = cell killing [1, 4] -6.48% | activity, negative = cell killing [1, 5] -14.8%

CCCN(CCC)C(=O)Cc1c(-c2ccc(Cl)cc2)nc2ccc(Cl)cn12
active: Potency ([1]; tumour line A) 10 µM
inactive: Potency (Es-2) | Potency (HeLa) | outcome (Hek293T) | outcome (JEG-3) | outcome (SKOV3) | Potency (Tov-21-G) | Potency (Tov112D) | activity, negative = cell killing [1, 3] -4.08% | Potency (astro)

C[C@]1(O)CC[C@H]2[C@@H]3CCC4=CC(=O)CC[C@]4(C)[C@@]3(F)[C@@H](O)C[C@@]21C
active: Potency ([1]; tumour line A) 35.5 µM
inactive: activity, negative = cell killing [1, 3] -7.52% | activity, negative = cell killing [1, 4] -21.3% | Potency (astro)

Clc1ccc2c(c1)C(c1ccccc1)=NCc1nncn1-2
inactive: activity, negative = cell killing [1, 3] -7.06% | activity, negative = cell killing [1, 4] 3.75% | Potency (astro)

C[C@]12CCC(=O)C=C1CC[C@@H]1[C@@H]2CC[C@]2(C)C(=O)CC[C@@H]12
inactive: Potency (Es-2) | outcome (Hek293T) | outcome (JEG-3) | Potency (OV90) | outcome (SKOV3) | Potency (Tov-21-G) | Potency (Tov112D) | activity, negative = cell killing [1, 3] -22.1% | max response [2] 5.29% and 4.66%
active: Potency ([1]; tumour line A) 10 µM

Cc1nnc2n1-c1ccc(Cl)cc1C(c1ccccc1Cl)=NC2
inactive: activity, negative = cell killing [1, 3] -10.7% | activity, negative = cell killing [1, 4] -8.42% | activity, negative = cell killing [1, 5] -36.4%

NC(=O)c1cc([N+](=O)[O-])cc([N+](=O)[O-])c1
inactive: Potency (Es-2) | Potency (HeLa) | outcome (Hek293T) | Potency (OV90) | Potency (PA-1) | outcome (SKOV3) | Potency (Tov-21-G) | Potency (Tov112D) | activity, negative = cell killing [1, 3] -14% | activity, negative = cell killing [1, 4] -22.7%

CN1C[C@H](C(=O)N[C@]2(C)O[C@@]3(O)[C@@H]4CCCN4C(=O)[C@H](Cc4ccccc4)N3C2=O)C=C2c3cccc4[nH]cc(c34)C[C@H]21
active: Potency ([1]; tumour line A) 14.1 µM
inactive: activity, negative = cell killing [1, 3] -13.4% | Potency (astro) | max response [2] 10% and -0.133%

CC(C)[C@H]1C(=O)N2CCC[C@H]2[C@]2(O)O[C@](NC(=O)[C@@H]3C[C@@H]4c5cccc6[nH]cc(c56)C[C@H]4N(C)C3)(C(C)C)C(=O)N12
inactive: activity, negative = cell killing [1, 3] -21%
active: Potency ([1]; tumour line A) 7.08 µM

CCN(CC)C(=O)[C@@H]1C=C2c3cccc4[nH]cc(c34)C[C@H]2N(C)C1
inactive: Potency (Es-2) | Potency (HeLa) | outcome (Hek293T) | outcome (JEG-3) | Potency (Tov-21-G) | Potency (Tov112D) | activity, negative = cell killing [1, 3] -17.8% | activity, negative = cell killing ([1]; at 194 µM (top of the series), tumour line B) -16.6% | Potency (astro)

CN[C@@H](C)Cc1ccccc1
inactive: activity, negative = cell killing ([1]; at 91.6 µM (top of the series), tumour line A) -24.4% | activity, negative = cell killing ([1]; at 91.6 µM (top of the series), tumour line B) -1.76% | activity, negative = cell killing ([1]; at 91.6 µM (top of the series), tumour line D) 4.77% | Potency (astro)

CN=C1CN(O)C(c2ccccc2)=c2cc(Cl)ccc2=N1
active: Potency ([1]; tumour line A) 11.2 µM
inactive: activity, negative = cell killing [1, 3] -15.1% and 1.01% | activity, negative = cell killing [1, 4] -14.7% and -15.6% | Potency (astro)

Cc1nnc2n1-c1ccc(Cl)cc1C(c1ccccc1)=NC2
inactive: activity, negative = cell killing [1, 4] 7.45%
